Several values for one entry are separate records, joined by “and”; a condition that tells them apart may be missing. Identical values can stand only once. Out of some 5,500 compounds screened, about 2,000 (36%) were called active. About 18% were inconclusive and are not listed. Cut-off read from the data, not from the text of the source: active = normalized growth mostly below about 0.91 (no sharp cut-off); inconclusive = no clear call, values can overlap the other calls; inactive = mostly above about 0.92. This is one part of the list.
Assay: chemical genetic growth profiling, strain panel (AID 1159580);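 note: tested at 20 µM; growth read once vehicle control cultures reached saturation at 30 °C; 1 = growth at the plate median or of vehicle wells; lower values mean less growth of the strain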
Conditions: S. cerevisiae deletion strains, growth OD

Measured: normalized growth

OCCN1CCN(CCCN2c3ccccc3Sc3ccc(Cl)cc32)CC1
active: locus YAL026C, strain drs2, stronger effect = lower value 0.674 | locus YDR137W, strain rgp1, stronger effect = lower value 1.33 [resistant]
inactive: locus YAL013W, strain DEP1, stronger effect = lower value 1.02 and 1.01 | locus YAL021C, strain ccr4, stronger effect = lower value 1 | locus YAL030W, strain snc1, stronger effect = lower value 1.01 | locus YAL040C, strain CLN3, stronger effect = lower value 0.984 | locus YBL061C, strain skt5, stronger effect = lower value 0.996 | locus YBR009C, strain hhf1, stronger effect = lower value 0.998 | locus YBR021W, strain FUR4, stronger effect = lower value 0.988 | locus YBR023C, strain chs3, stronger effect = lower value 0.996 | locus YBR171W, strain sec66, stronger effect = lower value 1.01 | locus YBR229C, strain ROT2, stronger effect = lower value 1.01 | locus YBR231C, strain swc5, stronger effect = lower value 1 | locus YBR279W, strain paf1, stronger effect = lower value 0.998 | locus YCL011C, strain gbp2, stronger effect = lower value 0.997 | locus YCL016C, strain dcc1, stronger effect = lower value 0.994 | locus YCL029C, strain bik1, stronger effect = lower value 0.984 | locus YCL061C, strain MRC1 (second series), stronger effect = lower value 1.01 | locus YCL061C, strain MRC1, stronger effect = lower value 1 | locus YCL069W, strain vba3, stronger effect = lower value 1.01 | locus YCR088W, strain abp1, stronger effect = lower value 1.01 | locus YDL005C, strain med2, stronger effect = lower value 1.01 | locus YDL035C, strain GPR1, stronger effect = lower value 0.996 | locus YDL040C, strain nat1, stronger effect = lower value 1 | locus YDL074C, strain BRE1, stronger effect = lower value 0.955 | locus YDL101C, strain DUN1, stronger effect = lower value 1.01 | locus YDL134C, strain PPH21, stronger effect = lower value 1.02 | locus YDL185W, strain tfp1, stronger effect = lower value 0.996 | locus YDL192W, strain arf1, stronger effect = lower value 1.01 | locus YDR001C, strain nth1, stronger effect = lower value 1 | locus YDR069C, strain doa4, stronger effect = lower value 0.987 | locus YDR101C, strain arx1, stronger effect = lower value 0.959 | locus YDR150W, strain NUM1, stronger effect = lower value 1.03 | locus YDR159W, strain sac3, stronger effect = lower value 1.01 | locus YDR162C, strain NBP2, stronger effect = lower value 1 | locus YDR195W, strain ref2 1.12 | locus YDR297W, strain sur2, stronger effect = lower value 0.997 | locus YDR318W, strain mcm21, stronger effect = lower value 0.966 | locus YDR334W, strain swr1, stronger effect = lower value 1 | locus YDR335W, strain msn5, stronger effect = lower value 1 | locus YDR363W, strain ESC2, stronger effect = lower value 0.995 | locus YDR388W, stronger effect = lower value 0.979 | locus YDR392W, strain spt3, stronger effect = lower value 0.998 | locus YDR502C, strain sam2, stronger effect = lower value 0.96 | locus YEL003W, strain gim4, stronger effect = lower value 0.988 | locus YEL037C, strain rad23, stronger effect = lower value 1 | locus YEL061C, strain CIN8 (second series), stronger effect = lower value 1 | locus YEL061C, strain CIN8, stronger effect = lower value 1.01 | locus YER002W, strain NOP16, stronger effect = lower value 1.04 | locus YER015W, strain faa2, stronger effect = lower value 1 | locus YER016W, strain bim1, stronger effect = lower value 1 | locus YER110C, stronger effect = lower value 0.998 | locus YER111C, strain swi4, stronger effect = lower value 1 | locus YER155C, strain BEM2 (second series), stronger effect = lower value 0.971 | locus YER155C, strain BEM2, stronger effect = lower value 1.03 | locus YER167W, strain BCK2, stronger effect = lower value 1.01 | locus YFR010W, strain ubp6, stronger effect = lower value 0.976 | locus YGL078C, strain dbp3, stronger effect = lower value 0.994 | locus YGL086W, strain mad1, stronger effect = lower value 0.993 | locus YGL167C, strain pmr1, stronger effect = lower value 0.989 | locus YGL173C, strain kem1, stronger effect = lower value 0.972 | locus YGL227W, strain vid30, stronger effect = lower value 1.01 | locus YGL240W, strain doc1, stronger effect = lower value 1.04 | locus YGL248W, strain PDE1, stronger effect = lower value 1.02 | locus YGL253W, strain hxk2, stronger effect = lower value 0.997 | locus YGR078C, strain PAC10, stronger effect = lower value 0.997 and 0.999 | locus YGR135W, strain pre9, stronger effect = lower value 0.958 | locus YGR229C, strain SMI1, stronger effect = lower value 0.958 | locus YGR252W, strain gcn5, stronger effect = lower value 0.931 | locus YHR013C, strain ard1, stronger effect = lower value 0.995 | locus YHR027C, strain rpn1, stronger effect = lower value 0.988 | locus YHR030C, strain SLT2, stronger effect = lower value 1.02 and 0.987 | locus YHR079C, strain IRE1 (second series), stronger effect = lower value 0.984 | locus YHR079C, strain IRE1, stronger effect = lower value 0.993 | locus YHR094C, strain hxt1, stronger effect = lower value 0.992 | locus YHR129C, strain ARP1, stronger effect = lower value 1.01 | locus YHR142W, strain chs7, stronger effect = lower value 1.01 | locus YHR200W, strain rpn10, stronger effect = lower value 0.986 | locus YIL066C, strain RNR3, stronger effect = lower value 0.998 | locus YIL073C, strain SPO22, stronger effect = lower value 1.01 | locus YIL125W, strain kgd1, stronger effect = lower value 0.991 | locus YIR030C, strain dcg1, stronger effect = lower value 0.997 | locus YJL092W, strain hpr5, stronger effect = lower value 1 | locus YJL095W, strain BCK1 (second series), stronger effect = lower value 1 | locus YJL095W, strain BCK1, stronger effect = lower value 0.977 and 0.981 | locus YJL115W, strain asf1, stronger effect = lower value 1 | locus YJL129C, strain trk1, stronger effect = lower value 1.01 | locus YJL134W, strain LCB3, stronger effect = lower value 1.01 | locus YJL154C, strain vps35, stronger effect = lower value 1.01 | locus YJL164C, strain tpk1, stronger effect = lower value 0.988 | locus YJL166W, strain qcr8, stronger effect = lower value 1.01 | locus YJL168C, strain set2, stronger effect = lower value 0.991 | locus YJL187C, strain SWE1 (second series), stronger effect = lower value 1 | locus YJL187C, strain SWE1, stronger effect = lower value 1 | locus YJR043C, strain POL32, stronger effect = lower value 1.02 | locus YJR066W, strain TOR1, stronger effect = lower value 0.954

From PubChem BioAssay AID1159580 (chemical genetic matrix, 2015)
